The values that follow come from ChEMBL document CHEMBL2218924, “A broad activity screen in support of a chemogenomic map for kinase signalling research and drug discovery” (Biochem J, 2013).

Assay [1] has as its target Serine/threonine-protein kinase SIK1 (Homo sapiens) (UniProt P57059). As to conditions: at 10 µM.
The target of assay [2] is SRSF protein kinase 1 (Homo sapiens) (UniProt Q96SB4). As to conditions: at 1 µM.
The target is the same in assay [3]. As to conditions: at 10 µM.
Assay [4] deals with SRSF protein kinase 2 (Homo sapiens) (UniProt P78362). The following applies: at 1 µM.
Assay [5] shares this target. As to conditions: at 10 µM.
For assay [6], the target named is Serine/threonine-protein kinase 33 (Homo sapiens) (UniProt Q9BYT3). The following applies: at 1 µM.
Assay [7] shares this target. The following applies: at 10 µM.
In assay [8] the target is Serine/threonine-protein kinase PLK2 (Homo sapiens) (UniProt Q9NYY3). As to conditions: at 1 µM.
The target is the same in assay [9]. As to conditions: at 10 µM.
The target in assay [10] is Tyrosine-protein kinase SYK (Homo sapiens) (UniProt P43405). As to conditions: at 1 µM.
The target is the same in assay [11]. The following applies: at 10 µM.
Assay [12] deals with T1, Mitogen-activated protein kinase kinase kinase 7 (Homo sapiens) (UniProt O43318).
T1 sequence (whole entry): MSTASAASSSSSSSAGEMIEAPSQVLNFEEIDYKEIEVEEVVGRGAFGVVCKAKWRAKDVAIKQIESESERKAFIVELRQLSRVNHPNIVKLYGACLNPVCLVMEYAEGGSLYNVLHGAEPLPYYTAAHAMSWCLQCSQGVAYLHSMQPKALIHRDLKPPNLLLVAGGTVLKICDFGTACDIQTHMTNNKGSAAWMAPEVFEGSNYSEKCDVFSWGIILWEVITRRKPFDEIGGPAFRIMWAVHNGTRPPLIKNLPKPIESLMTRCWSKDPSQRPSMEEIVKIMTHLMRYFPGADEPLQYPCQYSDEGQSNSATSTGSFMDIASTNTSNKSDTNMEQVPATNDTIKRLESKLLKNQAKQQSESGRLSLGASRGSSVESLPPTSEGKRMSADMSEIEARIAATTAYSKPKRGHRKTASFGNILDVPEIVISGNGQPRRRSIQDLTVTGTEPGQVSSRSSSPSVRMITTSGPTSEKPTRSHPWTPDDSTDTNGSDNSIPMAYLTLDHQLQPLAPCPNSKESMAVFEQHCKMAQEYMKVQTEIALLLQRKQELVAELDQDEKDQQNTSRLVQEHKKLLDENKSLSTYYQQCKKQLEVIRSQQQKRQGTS
The following applies: at 1 µM.

Assay [13] deals with T1, Mitogen-activated protein kinase kinase kinase 7 (Homo sapiens). As to conditions: at 10 µM.
Assay [14] deals with T2, Serine/threonine-protein kinase TAO1 (Homo sapiens) (UniProt Q7L7X3).
T2 sequence (whole entry): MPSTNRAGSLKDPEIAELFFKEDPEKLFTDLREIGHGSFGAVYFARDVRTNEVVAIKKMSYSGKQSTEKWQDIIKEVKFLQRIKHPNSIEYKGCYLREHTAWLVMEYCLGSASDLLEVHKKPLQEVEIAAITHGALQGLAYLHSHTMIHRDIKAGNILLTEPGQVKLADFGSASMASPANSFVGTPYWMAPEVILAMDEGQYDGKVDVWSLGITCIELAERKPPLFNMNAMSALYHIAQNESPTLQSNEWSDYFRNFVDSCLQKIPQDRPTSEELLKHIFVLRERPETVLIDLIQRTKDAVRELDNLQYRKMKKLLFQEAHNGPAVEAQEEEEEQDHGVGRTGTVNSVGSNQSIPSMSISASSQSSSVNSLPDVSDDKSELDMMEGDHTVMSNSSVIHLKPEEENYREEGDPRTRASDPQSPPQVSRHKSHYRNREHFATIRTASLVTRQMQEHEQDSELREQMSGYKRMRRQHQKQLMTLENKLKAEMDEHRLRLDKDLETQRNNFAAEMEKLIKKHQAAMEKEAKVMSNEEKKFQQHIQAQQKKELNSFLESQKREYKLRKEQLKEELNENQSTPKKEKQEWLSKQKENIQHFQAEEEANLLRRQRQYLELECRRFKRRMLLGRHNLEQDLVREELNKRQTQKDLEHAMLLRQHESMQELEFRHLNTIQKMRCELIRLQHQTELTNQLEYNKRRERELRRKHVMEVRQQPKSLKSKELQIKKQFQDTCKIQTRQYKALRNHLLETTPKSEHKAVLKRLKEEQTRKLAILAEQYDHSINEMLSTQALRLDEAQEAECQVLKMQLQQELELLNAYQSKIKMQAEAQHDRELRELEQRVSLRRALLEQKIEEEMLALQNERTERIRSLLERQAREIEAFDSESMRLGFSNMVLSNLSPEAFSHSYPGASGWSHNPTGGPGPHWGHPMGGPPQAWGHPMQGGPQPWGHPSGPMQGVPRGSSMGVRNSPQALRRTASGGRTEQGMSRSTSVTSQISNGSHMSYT
As to conditions: at 1 µM.

Assay [15] addresses T2, Serine/threonine-protein kinase TAO1 (Homo sapiens). The following applies: at 10 µM.
Assay [16] addresses T3, Serine/threonine-protein kinase TAO2 (Homo sapiens) (UniProt Q9UL54).
T3 sequence (whole entry): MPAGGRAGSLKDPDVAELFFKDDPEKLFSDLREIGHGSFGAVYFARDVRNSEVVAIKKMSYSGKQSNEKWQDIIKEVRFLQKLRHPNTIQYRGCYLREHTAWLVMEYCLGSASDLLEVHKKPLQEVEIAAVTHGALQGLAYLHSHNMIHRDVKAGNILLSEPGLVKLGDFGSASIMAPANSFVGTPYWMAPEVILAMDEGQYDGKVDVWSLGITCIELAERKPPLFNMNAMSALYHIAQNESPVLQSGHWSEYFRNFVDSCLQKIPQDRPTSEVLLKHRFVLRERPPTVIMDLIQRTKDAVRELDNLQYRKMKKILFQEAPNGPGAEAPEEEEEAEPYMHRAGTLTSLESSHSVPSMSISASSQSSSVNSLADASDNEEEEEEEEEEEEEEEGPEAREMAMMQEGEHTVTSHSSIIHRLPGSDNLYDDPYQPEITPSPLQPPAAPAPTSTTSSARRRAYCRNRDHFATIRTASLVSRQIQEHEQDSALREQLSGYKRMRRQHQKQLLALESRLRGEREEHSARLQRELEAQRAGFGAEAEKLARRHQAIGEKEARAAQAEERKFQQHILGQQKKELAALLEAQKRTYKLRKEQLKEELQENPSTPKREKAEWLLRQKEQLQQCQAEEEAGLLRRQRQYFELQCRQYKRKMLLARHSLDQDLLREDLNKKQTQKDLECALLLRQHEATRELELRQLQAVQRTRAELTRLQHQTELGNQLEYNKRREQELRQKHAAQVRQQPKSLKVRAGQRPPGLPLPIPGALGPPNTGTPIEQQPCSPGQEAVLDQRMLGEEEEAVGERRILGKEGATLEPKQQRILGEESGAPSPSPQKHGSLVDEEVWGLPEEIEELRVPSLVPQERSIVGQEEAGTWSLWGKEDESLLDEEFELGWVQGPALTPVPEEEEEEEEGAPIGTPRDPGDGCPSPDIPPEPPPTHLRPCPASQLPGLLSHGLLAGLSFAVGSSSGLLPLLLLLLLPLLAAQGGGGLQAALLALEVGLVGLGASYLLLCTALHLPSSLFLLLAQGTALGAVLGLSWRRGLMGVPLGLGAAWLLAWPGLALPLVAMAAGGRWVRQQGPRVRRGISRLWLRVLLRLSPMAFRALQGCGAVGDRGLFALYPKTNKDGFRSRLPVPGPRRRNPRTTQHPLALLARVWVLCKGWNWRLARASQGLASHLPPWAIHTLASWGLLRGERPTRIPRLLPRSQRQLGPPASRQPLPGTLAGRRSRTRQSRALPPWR
The following applies: at 1 µM.

The target of assay [17] is T3, Serine/threonine-protein kinase TAO2 (Homo sapiens). The following applies: at 10 µM.
In assay [18] the target is T4, Serine/threonine-protein kinase TAO3 (Homo sapiens) (UniProt Q9H2K8).
T4 sequence (whole entry): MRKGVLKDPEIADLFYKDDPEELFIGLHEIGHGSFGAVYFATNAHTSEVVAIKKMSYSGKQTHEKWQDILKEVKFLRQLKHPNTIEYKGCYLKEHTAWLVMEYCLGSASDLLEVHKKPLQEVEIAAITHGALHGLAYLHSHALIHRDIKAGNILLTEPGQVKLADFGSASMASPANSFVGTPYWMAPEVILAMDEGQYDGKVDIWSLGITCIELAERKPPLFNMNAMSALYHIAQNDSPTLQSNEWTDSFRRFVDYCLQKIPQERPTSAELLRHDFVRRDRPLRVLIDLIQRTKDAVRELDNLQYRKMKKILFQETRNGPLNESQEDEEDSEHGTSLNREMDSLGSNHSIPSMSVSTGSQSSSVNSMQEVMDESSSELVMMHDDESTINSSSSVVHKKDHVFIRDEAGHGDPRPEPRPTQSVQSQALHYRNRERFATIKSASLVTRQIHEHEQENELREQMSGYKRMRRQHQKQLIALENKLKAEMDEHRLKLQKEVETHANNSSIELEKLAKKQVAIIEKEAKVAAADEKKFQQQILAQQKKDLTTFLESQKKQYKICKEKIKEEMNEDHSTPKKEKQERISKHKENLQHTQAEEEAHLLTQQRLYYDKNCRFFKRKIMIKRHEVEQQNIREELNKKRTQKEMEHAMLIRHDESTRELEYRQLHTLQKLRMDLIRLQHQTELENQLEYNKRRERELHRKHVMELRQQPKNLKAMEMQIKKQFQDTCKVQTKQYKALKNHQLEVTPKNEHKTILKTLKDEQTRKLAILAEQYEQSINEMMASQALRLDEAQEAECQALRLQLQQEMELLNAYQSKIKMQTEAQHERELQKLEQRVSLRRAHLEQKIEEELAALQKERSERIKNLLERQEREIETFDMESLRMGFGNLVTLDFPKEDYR
As to conditions: at 1 µM.

Assay [19] addresses T4, Serine/threonine-protein kinase TAO3 (Homo sapiens). As to conditions: at 10 µM.
Assay [20] deals with T5, Serine/threonine-protein kinase TBK1 (Homo sapiens) (UniProt Q9UHD2).
T5 sequence (whole entry): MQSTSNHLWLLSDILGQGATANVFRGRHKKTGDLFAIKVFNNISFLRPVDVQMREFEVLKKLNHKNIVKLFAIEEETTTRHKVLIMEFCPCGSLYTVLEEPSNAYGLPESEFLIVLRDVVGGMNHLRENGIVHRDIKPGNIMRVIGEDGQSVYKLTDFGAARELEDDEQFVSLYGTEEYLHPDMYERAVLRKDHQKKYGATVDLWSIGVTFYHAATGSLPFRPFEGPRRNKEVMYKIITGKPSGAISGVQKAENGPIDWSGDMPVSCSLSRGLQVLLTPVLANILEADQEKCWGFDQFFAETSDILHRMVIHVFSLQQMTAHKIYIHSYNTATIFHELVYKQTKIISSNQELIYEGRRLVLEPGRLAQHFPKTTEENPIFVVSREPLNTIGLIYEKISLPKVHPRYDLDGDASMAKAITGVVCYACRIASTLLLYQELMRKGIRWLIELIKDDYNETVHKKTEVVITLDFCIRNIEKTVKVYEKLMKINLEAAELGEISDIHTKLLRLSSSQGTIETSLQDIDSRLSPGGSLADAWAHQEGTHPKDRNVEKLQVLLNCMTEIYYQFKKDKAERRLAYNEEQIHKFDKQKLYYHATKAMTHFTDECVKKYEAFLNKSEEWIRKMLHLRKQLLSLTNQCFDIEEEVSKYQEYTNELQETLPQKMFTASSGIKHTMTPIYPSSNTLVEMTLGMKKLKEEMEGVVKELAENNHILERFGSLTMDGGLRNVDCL
As to conditions: at 1 µM.

SRSF protein kinase 1 (Homo sapiens), sequence (Q96SB4 whole entry): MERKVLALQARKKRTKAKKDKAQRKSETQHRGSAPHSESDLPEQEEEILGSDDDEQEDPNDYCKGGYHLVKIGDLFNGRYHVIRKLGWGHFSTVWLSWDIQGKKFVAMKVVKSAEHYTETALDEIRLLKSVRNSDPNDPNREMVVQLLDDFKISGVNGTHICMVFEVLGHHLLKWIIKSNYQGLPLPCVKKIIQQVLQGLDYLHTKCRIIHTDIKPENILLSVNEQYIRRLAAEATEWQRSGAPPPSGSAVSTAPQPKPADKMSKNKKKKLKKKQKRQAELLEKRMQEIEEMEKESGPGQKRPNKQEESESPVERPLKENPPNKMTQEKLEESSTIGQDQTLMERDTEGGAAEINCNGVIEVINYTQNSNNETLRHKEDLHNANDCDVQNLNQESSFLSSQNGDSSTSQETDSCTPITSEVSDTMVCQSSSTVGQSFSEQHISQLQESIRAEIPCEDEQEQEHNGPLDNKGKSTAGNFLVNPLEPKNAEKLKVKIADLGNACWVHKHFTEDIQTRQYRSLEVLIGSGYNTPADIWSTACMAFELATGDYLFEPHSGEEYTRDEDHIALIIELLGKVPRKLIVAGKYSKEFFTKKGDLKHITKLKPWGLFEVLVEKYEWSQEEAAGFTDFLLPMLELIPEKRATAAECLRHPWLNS
SRSF protein kinase 2 (Homo sapiens), sequence (P78362 whole entry, looked up): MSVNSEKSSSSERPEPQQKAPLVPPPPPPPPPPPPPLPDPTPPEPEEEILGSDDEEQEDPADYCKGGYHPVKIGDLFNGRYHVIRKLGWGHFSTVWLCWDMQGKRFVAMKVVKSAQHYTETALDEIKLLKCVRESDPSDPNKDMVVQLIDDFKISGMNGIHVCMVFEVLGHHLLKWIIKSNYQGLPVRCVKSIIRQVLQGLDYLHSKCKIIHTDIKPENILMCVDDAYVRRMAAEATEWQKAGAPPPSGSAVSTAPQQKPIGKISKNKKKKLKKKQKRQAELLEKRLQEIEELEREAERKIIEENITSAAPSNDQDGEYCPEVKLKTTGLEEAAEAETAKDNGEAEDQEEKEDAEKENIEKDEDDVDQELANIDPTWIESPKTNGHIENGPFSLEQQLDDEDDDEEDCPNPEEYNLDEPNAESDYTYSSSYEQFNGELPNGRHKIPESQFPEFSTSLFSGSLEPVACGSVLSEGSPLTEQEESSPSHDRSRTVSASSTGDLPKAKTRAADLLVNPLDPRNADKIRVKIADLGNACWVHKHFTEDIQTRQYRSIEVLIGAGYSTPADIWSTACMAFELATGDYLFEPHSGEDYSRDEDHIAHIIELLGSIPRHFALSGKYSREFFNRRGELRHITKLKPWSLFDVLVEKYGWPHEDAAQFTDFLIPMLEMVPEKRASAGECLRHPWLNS
Serine/threonine-protein kinase 33 (Homo sapiens), sequence (Q9BYT3 whole entry, looked up): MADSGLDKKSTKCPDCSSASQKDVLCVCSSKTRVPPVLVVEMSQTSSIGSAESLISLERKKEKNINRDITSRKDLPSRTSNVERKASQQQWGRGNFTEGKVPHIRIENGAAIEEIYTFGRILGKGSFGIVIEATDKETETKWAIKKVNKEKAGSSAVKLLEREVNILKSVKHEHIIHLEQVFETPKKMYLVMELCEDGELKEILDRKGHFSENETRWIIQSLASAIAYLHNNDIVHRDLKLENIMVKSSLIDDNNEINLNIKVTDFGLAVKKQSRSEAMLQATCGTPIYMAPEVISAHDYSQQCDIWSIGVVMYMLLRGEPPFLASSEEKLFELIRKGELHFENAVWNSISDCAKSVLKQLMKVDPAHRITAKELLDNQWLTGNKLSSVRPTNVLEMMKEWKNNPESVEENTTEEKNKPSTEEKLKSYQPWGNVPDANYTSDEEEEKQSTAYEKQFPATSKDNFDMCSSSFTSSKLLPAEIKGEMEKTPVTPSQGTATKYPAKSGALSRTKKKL
Serine/threonine-protein kinase SIK1 (Homo sapiens), sequence (P57059 whole entry): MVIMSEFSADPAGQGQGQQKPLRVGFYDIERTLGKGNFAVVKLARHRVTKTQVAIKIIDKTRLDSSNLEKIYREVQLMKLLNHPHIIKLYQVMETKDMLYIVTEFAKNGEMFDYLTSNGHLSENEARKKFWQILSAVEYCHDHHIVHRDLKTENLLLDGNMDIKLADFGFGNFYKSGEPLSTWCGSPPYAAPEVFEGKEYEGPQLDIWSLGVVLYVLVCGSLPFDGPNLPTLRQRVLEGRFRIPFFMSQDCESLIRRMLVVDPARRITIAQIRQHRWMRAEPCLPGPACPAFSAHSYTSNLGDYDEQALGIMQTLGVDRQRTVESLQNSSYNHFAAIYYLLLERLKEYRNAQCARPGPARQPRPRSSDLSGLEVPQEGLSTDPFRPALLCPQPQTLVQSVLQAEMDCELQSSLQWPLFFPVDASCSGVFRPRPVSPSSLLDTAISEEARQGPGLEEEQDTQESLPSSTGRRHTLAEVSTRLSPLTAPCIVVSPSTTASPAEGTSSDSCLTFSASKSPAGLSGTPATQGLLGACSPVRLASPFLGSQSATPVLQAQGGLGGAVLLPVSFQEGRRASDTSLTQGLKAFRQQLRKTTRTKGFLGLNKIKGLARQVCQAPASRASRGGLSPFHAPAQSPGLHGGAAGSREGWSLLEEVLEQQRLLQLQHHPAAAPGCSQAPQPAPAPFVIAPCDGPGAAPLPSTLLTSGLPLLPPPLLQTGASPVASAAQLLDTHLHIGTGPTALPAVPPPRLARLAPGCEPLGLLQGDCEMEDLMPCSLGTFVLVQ
Serine/threonine-protein kinase PLK2 (Homo sapiens), sequence (Q9NYY3 whole entry, looked up): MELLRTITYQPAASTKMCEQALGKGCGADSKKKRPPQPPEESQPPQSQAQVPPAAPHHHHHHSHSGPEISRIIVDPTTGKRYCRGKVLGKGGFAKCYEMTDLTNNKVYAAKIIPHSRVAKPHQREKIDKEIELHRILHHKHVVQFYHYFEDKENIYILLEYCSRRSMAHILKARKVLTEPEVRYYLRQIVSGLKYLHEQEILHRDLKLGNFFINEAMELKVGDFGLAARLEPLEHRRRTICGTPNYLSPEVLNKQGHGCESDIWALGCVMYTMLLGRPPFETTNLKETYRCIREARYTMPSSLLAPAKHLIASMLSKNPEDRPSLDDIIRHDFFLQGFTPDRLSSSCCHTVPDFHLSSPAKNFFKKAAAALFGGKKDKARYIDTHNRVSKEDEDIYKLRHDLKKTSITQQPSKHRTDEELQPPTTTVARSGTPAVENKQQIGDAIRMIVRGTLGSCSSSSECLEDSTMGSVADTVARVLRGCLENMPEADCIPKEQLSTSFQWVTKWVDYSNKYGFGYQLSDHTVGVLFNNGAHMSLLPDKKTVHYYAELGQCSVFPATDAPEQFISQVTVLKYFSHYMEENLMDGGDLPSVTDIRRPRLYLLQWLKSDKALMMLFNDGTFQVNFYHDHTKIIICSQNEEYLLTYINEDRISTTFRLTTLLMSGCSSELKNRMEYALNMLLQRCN

`O=c1cc(-c2cccc3c2Sc2ccccc2S3)oc(N2CCOCC2)c1`: the residual activity worked out at 83% in [1]; 101% in assay [2]; 83% in assay [3]; 107% in assay [4]; 91% in [5]; 97% in assay [6]. Moreover, the residual activity in assay [7] was found to be 87%; in [8], 93%; in assay [9] it was 96%; in [10], 104%; in [11] it was 90%; in assay [12], 101%. Moreover, the residual activity in [13] was 89%; in assay [14], 107%; in assay [15], 80%; in assay [16] it was 93%; in [17] it was 90%; in [18], 94%. Moreover, the residual activity in [19] was determined as 82%; in [20], 99%.
On to `CNc1cc2c(Nc3cccc(Br)c3)ncnc2cn1`, for which the residual activity amounted to 57% in assay [1]; 93% in assay [2]; 97% in assay [3]; 98% in assay [4]; 92% in assay [5]; 96% in assay [6]. Also, the residual activity in [7] came out at 93%; in [8] it was 106%; in assay [9], 89%; in [10] it was 117%; in assay [11], 90%; in assay [12] it was 91%. Also, the residual activity amounted to 90% in assay [13]; 100% in [14]; 81% in [15]; 110% in assay [16]; 75% in [17]; 95% in assay [18]. The residual activity in assay [19] was 90%; in [20], 79%.
In the case of `Oc1ccc(-c2nc(-c3ccc(F)cc3)c(-c3ccncc3)[nH]2)cc1`, the residual activity in [1] stood at 65%; in assay [2], 123%; in [3] it was 110%; in assay [4] it was 118%; in assay [5], 76%; in assay [6], 105%. Moreover, the residual activity in assay [7] is 94%; in assay [8], 105%; in assay [9], 104%; in [10] it was 109%; in [11], 100%; in assay [12] it was 104%. Also, the residual activity is 101% in [13]; 102% in assay [14]; 69% in [15]; 106% in assay [16]; 68% in [17]; 111% in assay [18]. The residual activity in [19] was 84%; in assay [20] it was 110%.
As to `O=Nc1c(-c2c(O)[nH]c3ccccc23)[nH]c2ccccc12`, the residual activity in [1] came to 8%; in [2], 90%; in assay [3], 66%; in assay [4], 96%; in assay [5], 67%; in [6] it was 43%. Also, the residual activity was found to be 8% in assay [7]; 97% in assay [8]; 82% in [9]; 49% in assay [10]; 60% in [11]; 64% in assay [12]. For the same compound, the residual activity in assay [13] is 71%; in assay [14] it was 83%; in [15] it was 39%; in assay [16], 75%; in assay [17], 26%; in assay [18], 85%. The figures for the residual activity in assay [19] and in [20] were 28% and 9%, respectively.
